# Bioassay records as filed in PubChem BioAssay.
# SMN2 splice enh = qHTS Assay for Enhancers of SMN2 Splice Variant Expression; AID 1458, 2008; Potency, µM (titrated, usually from 46.1 µM), for inactives: at the highest dose activity change, positive = activation, most hits filed as activators; HEK293 SMN2-luciferase splicing reporter, luminescence, 30-36 h; 2.8% of 210,000 active; also: % of control where 0% means no effect; nearly all actives have a fitted effect of over 55% in size
#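 qHTS luciferase splicing reporter: luminescence rises when SMN2 exon 7 is included in transfected HEK293 cells. Compound exposure lasted 30-36 h at 37C, with 4.5 mM final sodium butyrate as control, followed by a ONE-Glo read.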
# ELG1 repair inh = qHTS screen for small molecules that inhibit ELG1-dependent DNA repair in human embryonic kidney (HEK293T) cells expressing luciferase-tagged ELG1. HEK293T ELG1-luciferase reporter, luminescence, 16 h; DNA damage induced by 5-fluorouridine. Potency, µM (top dose mostly 46.1 µM), inactives show top-dose activity change, negative = inhibition, actives largely listed as inhibitors. 2.3% of 330,000 active; also: % is scaled to controls: 0 for no effect and ±100 for the full control effect; nearly all actives have a fitted effect of over 55% in size
#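 HEK293T cells expressing luciferase-tagged ELG1 (2,000/well) received 5-Fluorouridine plus compound or DMSO for 16 hr at 37 °C. Luciferase was read by ONE-Glo luminescence after 30 min at room temperature.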
# ELG1 genotoxic = qHTS screen for small molecules that induce genotoxicity in human embryonic kidney (HEK293T) cells expressing luciferase-tagged ELG1 | HEK293T ELG1-luciferase reporter, luminescence, 16 h | AID 504466, 2011 | 1.3% of 330,000 active | Potency, µM (top dose mostly 46 µM), inactives show top-dose activity change, positive = activation, hits mostly activators; also: % of control where 0% means no effect; nearly all actives have a fitted effect of over 60% in size
#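 Screening used a luciferase reporter fused to human ELG1 in HEK293T cells. Luminescence was read on a CCD plate imager after 16 hr exposure and 30 min ONE-Glo incubation.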
# Rab9 promoter act = qHTS Assay for Rab9 Promoter Activators | Huh7 Rab9 promoter-luciferase reporter, luminescence, 24 h | 2.8% of 320,000 active | Potency, µM (top dose mostly 9.22 µM), for the others: at the top dose activation, negative = inhibition, actives largely listed as activators | AID 485297, 2010; also: % of control where 0% means no effect; nearly all actives have a fitted effect of over 60% in size
#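 Cell-based reporter: Huh7 stable for Rab9 promoter-driven luciferase, plated in reduced-serum medium with 10% FBS at 1500 cells/well, compound-treated 24 h at 37 °C, luminescence read after 10 min reagent.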
# FLuc modulator = qHTS profiling assay for firefly luciferase inhibitor/activator using purifed enzyme and Km concentrations of substrates (counterscreen for miR-21 project); Potency, µM (top dose mostly 57.5 µM), inactives show at the top dose activity change, negative = inhibition, most hits filed as inhibitors; AID 588342, 2011; 6.9% of 360,000 active; Luciferin 4-monooxygenase (Photinus pyralis), P08659; purified FLuc, Km substrates, luminescence inhibition;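 also: plate controls were vehicle for no effect and reference inhibitor for full effect; nearly all actives have a fitted effect of over 55% in size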
# Target sequence (P08659 whole entry, looked up): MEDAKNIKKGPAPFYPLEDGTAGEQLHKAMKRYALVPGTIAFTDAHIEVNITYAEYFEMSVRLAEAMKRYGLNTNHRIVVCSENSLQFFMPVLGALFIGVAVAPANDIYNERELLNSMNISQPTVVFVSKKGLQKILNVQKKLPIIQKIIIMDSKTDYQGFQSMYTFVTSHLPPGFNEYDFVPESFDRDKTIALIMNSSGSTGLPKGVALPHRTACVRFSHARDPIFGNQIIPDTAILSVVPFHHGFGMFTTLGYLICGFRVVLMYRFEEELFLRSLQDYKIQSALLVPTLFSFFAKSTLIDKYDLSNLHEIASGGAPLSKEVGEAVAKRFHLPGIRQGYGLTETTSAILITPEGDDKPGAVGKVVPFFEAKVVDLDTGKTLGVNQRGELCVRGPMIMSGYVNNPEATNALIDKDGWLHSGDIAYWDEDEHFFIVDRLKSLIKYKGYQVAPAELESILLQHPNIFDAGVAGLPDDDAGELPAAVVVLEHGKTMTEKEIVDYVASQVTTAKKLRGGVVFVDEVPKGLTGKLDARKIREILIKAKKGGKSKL
#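 Biochemical qHTS of compounds, final roughly 60 µM downward over six points, against 10 nM purified firefly luciferase using Km concentrations of substrates (10 uM D-luciferin, 10 uM ATP) in Tris acetate pH 7.5 buffer; luminescence output.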
# NPC1 prom act = qHTS Assay for NPC1 Promoter Activators; Huh7 NPC1 promoter luciferase reporter, 24 h; Potency, µM (doses to about 9.22 µM), for inactives: at the highest dose activation, hits mostly activators; 2.4% of 320,000 active; AID 485313, 2010; also: % of control where 0% means no effect; nearly all actives have a fitted effect of over 60% in size
#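 Luminescence from an NPC1 promoter-driven luciferase reporter in stably transfected Huh7 cells was measured after 24 h compound treatment at 37 °C, followed by 10 min ambient incubation with luciferase detection reagent.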
# An asterisk follows results filed as active; ? = inconclusive; nt = no result shown. A selection: hits, their analogues and other compounds. The true share with any hit is near 9.2%. Calls follow the shape of the dose curve; as a rule, active = well fitted curve in the direction sought with a large enough effect; inconclusive = small, poorly fitted or top-dose-only effect, or another doubt; inactive = no such curve, though single readings can be large; an effect the other way counts as inactive or inconclusive. Potency is read from the fitted curve at half-maximal effect.
SMILES,SMN2 splice enh,ELG1 repair inh,ELG1 genotoxic,Rab9 promoter act,FLuc modulator,NPC1 prom act
CCC(=O)NC(=S)Nc1cccc(NC(=O)CC)c1,1%,-13%,1%,-9%,14%,-3%
Cc1c(CNCCC2=CCCCC2)c(C(=O)O)c(C)n1Cc1ccccc1,nt,-9%,-6%,0%,3%,-1%
Cc1cc(C)n2c(Nc3ccc(Cl)cc3)c(-c3ccsc3)nc2n1,7%,nt,nt,nt,-11%,nt
CCCOc1ccc(-c2nc3ccccc3c(=O)o2)cc1,16µM*,nt,nt,nt,0.67µM*,nt
Cc1cc(N/N=C\c2ccccc2)nc(-c2ccccc2O)n1,?,?,-1%,22%,6µM*,22%
Cc1ccc(OCC(=O)N/N=C\c2cn(Cc3ccccc3)c3ccccc23)cc1C,-27%,-14%,-4%,7%,0%,-1%
COc1ccc(C(=O)Nc2cccc(/C(C)=N/NC(=O)c3ccc([N+](=O)[O-])c(C)c3)c2)cc1OC,12%,?,-12%,-3%,?,1%
Clc1ccc(Nc2nc(-c3cccnc3)cs2)cc1,22%,?,?,6%,11µM*,-1%
O=c1oc(/C=C/c2ccco2)nc2sc3c(c12)CCC3,15%,21%,0%,16%,0.95µM*,18%
Cc1cc(-c2nc3ncccc3o2)ccc1NC(=O)c1ccc(Br)cc1,?,nt,nt,nt,2%,nt
Cc1nc(Cl)sc1C(=O)Nc1ccc(Cl)cc1,-8%,?,3%,1%,15µM*,-2%
O=c1c(-c2cc(F)cc(F)c2)nc2cnc(Oc3ccccc3)nc2n1C1CC1,-4%,nt,nt,nt,nt,nt
COc1cccc(CN(C)CC(=O)Nc2sc3c(c2C#N)CCC3)c1OC,-48%,12µM*,2%,-9%,-12%,-8%
O=C1CCC([N+](=O)[O-])C(c2ccc3c(c2)OCO3)N1 (centres undefined),nt,5%,0%,-6%,2%,1%
CC(C)(C)c1ccccc1NC(=O)C1=COCCO1,nt,?,6%,2%,2%,-1%
COc1ccc(/C=C2\Sc3ccc(C(=O)N4CCOCC4)cc3N(C)C2=O)cc1,nt,?,-1%,0%,15µM*,2%
Cc1ccc(N/N=C2\CC(=O)c3ccccc32)cc1Cl,nt,18%,?,16%,9.5µM*,2%
COc1ccc(-n2ncc3c(NCCN4CCOCC4)ncnc32)cc1,-8%,?,15µM*,?,15µM*,28%
Cc1ccc(SCCSc2nc(C)cc(=O)[nH]2)cc1,nt,?,23µM*,?,5.4µM*,?
O=C(NCc1ccc(Cl)cc1)c1ccc2c(Cl)c3c(nc2c1)CCCC3,-6%,nt,nt,nt,3%,nt
O=C(COc1ccccc1Cl)Nc1ccc(S(=O)(=O)Nc2ccccn2)cc1,nt,-29%,-5%,2%,2%,-2%
O=C(CSc1nncs1)Nc1ccc2[nH]c(=O)[nH]c2c1,nt,-3%,6%,1%,-1%,-2%
COc1ccc(OC)c(S(=O)(=O)Nc2ccc(O)c3ccccc23)c1,-118%,10µM*,-43%,-13%,-6%,-1%
CC(=O)c1ccc(CCCCCCCCCC(=O)O)s1,9%,11%,0%,-4%,?,-1%
COc1ccc(-c2nnn(CC(=O)N3CCN(c4ccccc4OC)CC3)n2)cc1,-35%,23µM*,-7%,2%,-3%,-4%
